# Records with an inconclusive call do not appear. Entries that show only a call come without a potency. The source made the active and inactive calls. The call rests on the fitted dose curve; in most records, active means well fitted curve in the direction sought with a large enough effect in the repeat runs; inconclusive means weak or mixed curves; inactive means no such curve, though single readings can be large; an effect the other way counts as inactive or inconclusive.
# Legend:
# [1] = A CellTox Green Cytotoxicity Assay to monitor cytotoxicity in HEK293 cells - 24 hour (AID 1224875); further: series mostly up to about 77 µM; nearly all actives have a fitted effect of over 45% in size
# Summary of the method: (§1)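 Read-out: fluorescence of a cell-impermeant cyanine dye staining DNA of dead cells, proportional to cytotoxicity. HEK293, 600 cells/well with reagent, compound (23 nL DMSO) added after 5 h; reads at 0, 8, 16, 24, 32, 40 h.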
# [2] = A CellTox Green Cytotoxicity Assay to monitor cytotoxicity in HepG2 cells - 16 hour (AID 1224876); further: nearly all actives have a fitted effect of over 45% in size; further: potency means the concentration at half of the fitted maximal effect
# Summary of the method: (§2)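 HepG2, 600 cells/well premixed w/ CellTox Green; 5 h settle, 37 C/5% CO2; pintool cpd add (DMSO); 37 C, 40 h; fluorescence read at 0, 8, 16, 24, 32, 40 h.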
# [3] = qHTS RealTime-Glo MT Cell Viability Assay in HepG2 cells - 32 hour (AID 1224877); further: nearly all actives have a fitted effect of over 55% in size; further: potency means the concentration at half of the fitted maximal effect
# Summary of the method: (§3)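 HepG2 cells (600/well) were dispensed with RealTime-Glo reagents, incubated 5 h at 37 °C, then treated with compounds in DMSO for up to 40 h. Nonlytic NanoLuc luminescence reflecting viable cells was read at each stated time point.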
# [4] = A CellTox Green Cytotoxicity Assay to monitor cytotoxicity in HepG2 cells - 24 hour (AID 1224878); further: nearly all actives have a fitted effect of over 45% in size; further: potency means the concentration at half of the fitted maximal effect
# Summary of the method: as §2
# [5] = A CellTox Green Cytotoxicity Assay to monitor cytotoxicity in HepG2 cells - 40 hour (AID 1224879); further: nearly all actives have a fitted effect of over 40% in size; further: potency means the concentration at half of the fitted maximal effect
# Summary of the method: as §2
# [6] = qHTS RealTime-Glo MT Cell Viability Assay in HEK293 cells - 0 hour (AID 1224880); further: top concentration of the series differs between compounds; nearly all actives have a fitted effect of over 45% in size
# Summary of the method: (§4)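 Luminescence readout at each listed time point; HEK293, 600 cells/well, RealTime-Glo MT reagent added with cells; compounds pinned (23 nL in DMSO) after 5 h at 37 C; continuous culture at 37 C.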
# [7] = A CellTox Green Cytotoxicity Assay to monitor cytotoxicity in HEK293 cells - 32 hour (AID 1224881); further: nearly all actives have a fitted effect of over 40% in size
# Summary of the method: as §1
# [8] = A CellTox Green Cytotoxicity Assay to monitor cytotoxicity in HepG2 cells - 0 hour (AID 1224882); further: nearly all actives have a fitted effect of over 35% in size
# Summary of the method: as §2
# [9] = A CellTox Green Cytotoxicity Assay to monitor cytotoxicity in HepG2 cells - 32 hour (AID 1224883); further: nearly all actives have a fitted effect of over 50% in size; further: potency means the concentration at half of the fitted maximal effect
# Summary of the method: as §2
# [10] = A CellTox Green Cytotoxicity Assay to monitor cytotoxicity in HEK293 cells - 8 hour (AID 1224884); further: nearly all actives have a fitted effect of over 35% in size
# Summary of the method: as §1
# [11] = qHTS RealTime-Glo MT Cell Viability Assay in HepG2 cells - 16 hour (AID 1224885); further: nearly all actives have a fitted effect of over 50% in size; further: potency means the concentration at half of the fitted maximal effect
# Summary of the method: as §3
# [12] = qHTS RealTime-Glo MT Cell Viability Assay in HEK293 cells - 24 hour (AID 1224886); further: nearly all actives have a fitted effect of over 50% in size; further: potency means the concentration at half of the fitted maximal effect
# Summary of the method: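 HEK293 cells seeded with NanoLuc/prosubstrate reagent, rested 5 h at 37 C, then dosed and kept at 37 C up to 40 h. Nonlytic real-time luminescence from viable cells read at 0, 8, 16, 24, 32 and 40 h.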
# [13] = qHTS RealTime-Glo MT Cell Viability Assay in HEK293 cells - 8 hour (AID 1224887); further: nearly all actives have a fitted effect of over 50% in size; further: potency means the concentration at half of the fitted maximal effect
# Summary of the method: as §4
# [14] = A CellTox Green Cytotoxicity Assay to monitor cytotoxicity in HEK293 cells - 16 hour (AID 1224888); further: nearly all actives have a fitted effect of over 35% in size
# Summary of the method: as §1
# [15] = qHTS RealTime-Glo MT Cell Viability Assay in HepG2 cells - 0 hour (AID 1224889); further: nearly all actives have a fitted effect of over 50% in size
# Summary of the method: as §3
# [16] = A CellTox Green Cytotoxicity Assay to monitor cytotoxicity in HepG2 cells - 8 hour (AID 1224890); further: nearly all actives have a fitted effect of over 45% in size
# Summary of the method: as §2
# [17] = qHTS assay to identify small molecule antagonists of the androgen receptor (AR) signaling pathway using the MDA cell line in the presence of 0.5 nM R1881 - cell viability counter screen (AID 1259242); further: nearly all actives have a fitted effect of over 45% in size
# Summary of the method: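 Live-cell protease fluorescence, CellTiter-Fluor, 30 min at 37C. Cells: MDA-kb2, 3,000/well, preincubated 5 hr. Compounds plus 0.5 nM R1881 final, 16 hr, 37C, 0% CO2.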
# [18] = target: Estrogen receptor (Homo sapiens) (UniProt P03372); experiment: qHTS assay to identify small molecule antagonists of the estrogen receptor alpha (ER-alpha) signaling pathway using the BG1 cell line in the presence of 0.1 nM 17-beta-estradiol (AID 1259244); further: nearly all actives have a fitted effect of over 50% in size
# Estrogen receptor (Homo sapiens), sequence (P03372 whole entry, looked up): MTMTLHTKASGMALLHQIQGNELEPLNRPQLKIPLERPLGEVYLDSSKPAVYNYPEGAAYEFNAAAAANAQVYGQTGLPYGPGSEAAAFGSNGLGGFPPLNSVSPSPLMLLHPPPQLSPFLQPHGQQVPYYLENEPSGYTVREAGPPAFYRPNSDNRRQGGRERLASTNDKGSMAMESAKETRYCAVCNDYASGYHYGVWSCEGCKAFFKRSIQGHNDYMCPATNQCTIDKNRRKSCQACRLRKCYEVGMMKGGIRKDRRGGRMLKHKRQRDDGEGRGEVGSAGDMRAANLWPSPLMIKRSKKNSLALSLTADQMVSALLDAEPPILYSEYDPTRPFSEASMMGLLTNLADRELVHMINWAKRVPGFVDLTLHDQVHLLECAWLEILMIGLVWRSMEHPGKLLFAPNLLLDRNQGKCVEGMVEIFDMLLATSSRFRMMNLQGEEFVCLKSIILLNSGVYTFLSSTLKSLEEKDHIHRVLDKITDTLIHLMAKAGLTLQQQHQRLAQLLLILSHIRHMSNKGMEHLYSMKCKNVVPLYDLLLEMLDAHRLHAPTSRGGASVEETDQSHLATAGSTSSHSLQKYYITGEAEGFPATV
# Summary of the method: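 Luminescence after ONE-Glo (30 min, room temperature) measured ERE-luciferase activity in VM7Luc4E2 cells treated 22 h with compound and 0.1 nM final 17beta-estradiol as stimulator.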
# [19] = qHTS assay to identify small molecule antagonists of the estrogen receptor alpha (ER-alpha) signaling pathway using the BG1 cell line in the presence of 0.1 nM 17-beta-estradiol - cell viability counter screen (AID 1259241); further: nearly all actives have a fitted effect of over 40% in size
# Summary of the method: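 Cells were plated and left 24 hr, compounds in DMSO were pinned in, 17beta-estradiol was added to 0.1 nM final, and after 22 hr CellTiter-Fluor reagent was added for 30 min before fluorescence was read.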
# [20] = target: Androgen receptor (Homo sapiens) (UniProt P10275); experiment: qHTS assay to identify small molecule antagonists of the androgen receptor (AR) signaling pathway using the MDA cell line in the presence of 0.5 nM R1881 (AID 1259243); further: nearly all actives have a fitted effect of over 50% in size; further: potency means the concentration at half of the fitted maximal effect
# Androgen receptor (Homo sapiens), sequence (P10275 whole entry, looked up): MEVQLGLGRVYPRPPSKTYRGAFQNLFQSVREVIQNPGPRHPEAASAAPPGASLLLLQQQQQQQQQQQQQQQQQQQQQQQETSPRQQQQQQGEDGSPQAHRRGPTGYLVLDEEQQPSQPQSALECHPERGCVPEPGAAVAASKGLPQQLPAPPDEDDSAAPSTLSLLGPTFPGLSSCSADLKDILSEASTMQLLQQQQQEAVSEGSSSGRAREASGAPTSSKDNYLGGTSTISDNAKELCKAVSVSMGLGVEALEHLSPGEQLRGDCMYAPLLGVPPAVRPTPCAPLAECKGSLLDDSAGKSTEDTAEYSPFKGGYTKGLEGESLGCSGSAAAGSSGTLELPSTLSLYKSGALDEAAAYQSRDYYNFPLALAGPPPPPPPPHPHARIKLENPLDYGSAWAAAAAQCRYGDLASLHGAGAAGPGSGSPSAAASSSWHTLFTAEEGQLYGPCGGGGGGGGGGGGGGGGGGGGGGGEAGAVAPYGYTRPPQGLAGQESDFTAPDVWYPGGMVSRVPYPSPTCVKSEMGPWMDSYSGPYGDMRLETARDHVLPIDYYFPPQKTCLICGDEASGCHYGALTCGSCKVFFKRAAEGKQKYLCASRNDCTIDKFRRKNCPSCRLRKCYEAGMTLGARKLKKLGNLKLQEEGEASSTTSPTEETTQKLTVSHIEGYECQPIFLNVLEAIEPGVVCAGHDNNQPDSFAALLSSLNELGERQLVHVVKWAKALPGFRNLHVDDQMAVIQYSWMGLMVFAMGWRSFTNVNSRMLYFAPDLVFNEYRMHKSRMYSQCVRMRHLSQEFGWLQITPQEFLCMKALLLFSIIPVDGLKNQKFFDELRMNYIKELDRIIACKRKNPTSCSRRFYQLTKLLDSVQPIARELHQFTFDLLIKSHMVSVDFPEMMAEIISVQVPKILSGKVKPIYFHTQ
# Summary of the method: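 MDA-kb2, MMTV-luc (AR/GR elements); 3,000 cells/well; cpd + 0.5 nM R1881 final; 16 hr 37C, 0% CO2; ONE-Glo 30 min RT; luminescence.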
Structure (SMILES),Potency [1],Potency [2],Potency [3],Potency [4],Potency [5],Potency [6],Potency [7],Potency [8],Potency [9],Potency [10],Potency [11],Potency [12],Potency [13],Potency [14],Potency [15],Potency [16],Potency [17],Potency [18],Potency [19],Potency [20]
[Cl][Eu]([Cl])[Cl],inactive,inactive,inactive,inactive,inactive,inactive,inactive,inactive,inactive,inactive,inactive,inactive,inactive,inactive,inactive,inactive,inactive,inactive,,
C=C(C)C1CCC(C)CC1O (stereo not given),inactive,inactive,inactive,inactive,inactive,inactive,inactive,,inactive,inactive,inactive,inactive,inactive,inactive,inactive,inactive,,,inactive,
CC(Cc1ccc(O)c(O)c1)C(C)Cc1ccc(O)c(O)c1 (stereo not given),inactive,49 µM (active),49 µM (active),49 µM (active),43.6 µM (active),inactive,inactive,inactive,43.6 µM (active),inactive,43.6 µM (active),34.7 µM (active),43.6 µM (active),inactive,inactive,,inactive,inactive,inactive,
CC(C)(C)c1cc(CCC(=O)OCCSCCOC(=O)CCc2cc(C(C)(C)C)c(O)c(C(C)(C)C)c2)cc(C(C)(C)C)c1O,inactive,inactive,inactive,inactive,inactive,inactive,inactive,inactive,inactive,inactive,inactive,inactive,inactive,inactive,inactive,inactive,,inactive,inactive,inactive
CCOC(=O)C1=NN(c2ccc(Cl)cc2Cl)C(C)(C(=O)OCC)C1 (stereo not given),inactive,inactive,inactive,inactive,inactive,inactive,inactive,inactive,inactive,inactive,inactive,,,inactive,inactive,inactive,inactive,,inactive,30.6 µM (active)
CC(C)C(=O)C(C)C,inactive,inactive,inactive,inactive,inactive,inactive,inactive,,inactive,inactive,inactive,inactive,inactive,inactive,inactive,inactive,inactive,inactive,inactive,inactive
CC(c1cc(C(C)(C)C)cc(C(C)(C)C)c1O)c1cc(C(C)(C)C)cc(C(C)(C)C)c1O,inactive,inactive,inactive,inactive,inactive,inactive,inactive,inactive,inactive,inactive,inactive,,inactive,inactive,inactive,inactive,inactive,inactive,inactive,
